# PubChem BioAssay (Tox21)
# Values without a mark were called inactive. Records with an inconclusive call do not appear. Where a call stands in place of a potency, no number is given. The source made the active and inactive calls. Unless noted, the call rests on the fitted dose curve; in most records, active means well fitted curve in the direction sought with a large enough effect in the repeat runs; inconclusive means weak or mixed curves; inactive means no such curve, though single readings can be large; an effect the other way counts as inactive or inconclusive.
# Tests used:
# [1] = Human pregnane X receptor (PXR) small molecule agonists, qHTS cell viability counter screen (AID 1346977); settings: PXR-Luc HepG2 viability, CellTiter-Fluor, 24 h; series mostly up to 92.4 µM; further: nearly all actives have a fitted effect of over 50% in size; further: potency means the concentration at half of the fitted maximal effect
# Procedure, shortened: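 HepG2 cells stably carrying the PXR-Luc reporter are cultured with 5% charcoal-stripped FBS and treated with compounds for 24hr. CellTiter-Fluor is added at 23hr and fluorescence is read after 1hr.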
# [2] = Caspase-3/7 induction in HepG2 cells by small molecules, qHTS assay (AID 1346978); settings: HepG2 caspase-3/7 activation, Caspase-Glo luminescence, 17 h; series mostly up to 92.4 µM; further: nearly all actives have a fitted effect of over 15% in size; further: potency means the concentration at half of the fitted maximal effect
# Procedure, shortened: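 Wild-type HepG2 cells (2,000/well) were settled 5 h at 37 C, 5% CO2, then exposed to compounds in DMSO for 17 h. Caspase-3/7 activity was read by luminescence 30 min after adding Caspase-Glo 3/7 reagent at room temperature.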
# [3] = Caspase-3/7 induction in CHO-K1 cells by small molecules, qHTS cell viability counter screen (AID 1346979); settings: CellTiter-Fluor fluorescence, 17 h; series mostly up to 92.4 µM; further: nearly all actives have a fitted effect of over 35% in size; further: potency means the concentration at half of the fitted maximal effect
# Procedure, shortened: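 Seeding: 1,500 CHO-K1 cells/well. Rest: 5hr, 37C. Treatment: compounds in DMSO, 16hr. Read: CellTiter-Fluor, 1hr, fluorescence.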
# [4] = Caspase-3/7 induction in CHO-K1 cells by small molecules, qHTS assay (AID 1346980); settings: CHO-K1 caspase-3/7 induction, Caspase-Glo luminescence, 17 h; series mostly up to 92.4 µM; further: nearly all actives have a fitted effect of over 15% in size
# Procedure, shortened: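 Wild-type cells were seeded at 1,500 per well and settled 5 hr at 37 C, 5% CO2, then exposed to DMSO-dissolved compounds for 17 hr. Caspase-Glo 3/7 reagent was added, and luminescence was read after 30min at room temperature.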
# [5] = Caspase-3/7 induction in HepG2 cells by small molecules, qHTS cell viability counter screen (AID 1346981); settings: CellTiter-Fluor fluorescence, 17 h; series mostly up to 92.4 µM; further: nearly all actives have a fitted effect of over 30% in size; further: potency means the concentration at half of the fitted maximal effect
# Procedure, shortened: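 Treatment of HepG2 cells with DMSO-delivered compounds ran 16 hr at 37 C following a 5-hr pre-incubation of 2,000 cells/well. CellTiter-Fluor fluorescence, read after 1 hr, served as the viability measure in a qHTS format.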
# [6] = biological target: Nuclear receptor subfamily 1 group I member 2 (Homo sapiens) (UniProt O75469); test: Human pregnane X receptor (PXR) small molecule agonists, qHTS assay (AID 1346982); settings: PXR-Luc HepG2, CYP3A4 luciferase reporter, 24 h; series mostly up to 92.4 µM; further: nearly all actives have a fitted effect of over 35% in size; further: potency means the concentration at half of the fitted maximal effect
# Sequence of Nuclear receptor subfamily 1 group I member 2 (Homo sapiens) (O75469 whole entry, looked up): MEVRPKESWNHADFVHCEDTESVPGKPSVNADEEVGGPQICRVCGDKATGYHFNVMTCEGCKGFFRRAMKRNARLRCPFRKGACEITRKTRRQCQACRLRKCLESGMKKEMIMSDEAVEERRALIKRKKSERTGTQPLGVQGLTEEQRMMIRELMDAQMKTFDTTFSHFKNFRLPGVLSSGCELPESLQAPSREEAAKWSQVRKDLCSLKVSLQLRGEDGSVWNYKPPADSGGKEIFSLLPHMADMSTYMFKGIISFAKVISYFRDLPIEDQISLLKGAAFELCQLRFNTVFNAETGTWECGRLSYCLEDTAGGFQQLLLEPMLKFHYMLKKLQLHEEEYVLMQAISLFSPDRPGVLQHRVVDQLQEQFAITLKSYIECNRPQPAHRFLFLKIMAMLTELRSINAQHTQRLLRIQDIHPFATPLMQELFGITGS
# Procedure, shortened: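 Stable HepG2 line reporting PXR-mediated CYP3A4 expression via luciferase. Treatment: 24 hr with compounds in DMSO at 37 C. Detection: ONE-Glo luminescence.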
# [7] = biological target: Acetylcholinesterase (Homo sapiens) (UniProt P22303); test: Acetylcholinesterase (AChE) small molecule antagonists: colormetric cell-based qHTS assay (AID 1347395; calls by dose curve; further: nearly all actives have a fitted effect of over 30% in size; further: potency means the concentration at half of the fitted maximal effect); settings: SH-SY5Y cells AChE activity, colorimetric (Ellman); series mostly up to 115 µM
# Sequence of Acetylcholinesterase (Homo sapiens) (P22303 whole entry, looked up): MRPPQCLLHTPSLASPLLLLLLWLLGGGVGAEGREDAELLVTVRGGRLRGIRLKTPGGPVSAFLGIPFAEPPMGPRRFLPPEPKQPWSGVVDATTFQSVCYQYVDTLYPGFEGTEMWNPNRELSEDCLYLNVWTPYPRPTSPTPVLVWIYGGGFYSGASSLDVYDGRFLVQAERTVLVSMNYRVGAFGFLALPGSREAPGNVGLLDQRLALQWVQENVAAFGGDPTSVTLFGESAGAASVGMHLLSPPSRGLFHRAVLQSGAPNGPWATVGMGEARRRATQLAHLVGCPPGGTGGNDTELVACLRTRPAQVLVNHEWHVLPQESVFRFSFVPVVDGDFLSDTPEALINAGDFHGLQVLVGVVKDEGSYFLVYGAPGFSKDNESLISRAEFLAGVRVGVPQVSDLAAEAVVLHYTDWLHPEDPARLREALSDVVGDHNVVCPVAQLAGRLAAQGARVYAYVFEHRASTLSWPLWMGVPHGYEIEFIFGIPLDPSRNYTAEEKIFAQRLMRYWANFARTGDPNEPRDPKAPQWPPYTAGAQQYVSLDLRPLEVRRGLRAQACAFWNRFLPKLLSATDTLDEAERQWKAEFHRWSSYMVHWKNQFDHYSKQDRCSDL
# Procedure, shortened: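 Quantitative HTS in attached SH-SY5Y cells: 30 min compound exposure, then 90 min with acetylthiocholine and DTNB at 37 C; colour from thiocholine reports AChE activity.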
# [8] = biological target: Nuclear receptor subfamily 1 group I member 2 (Rattus norvegicus) (UniProt Q9R1A7); test: Rat pregnane X receptor (rPXR) activation by small molecules, qHTS assay (AID 1346983); settings: rPXR luciferase reporter cells, One-Glo luminescence, 24 h; max activation: stronger effect = higher value; further: nearly all actives have a fitted effect of over 20% in size; further: potency means the concentration at half of the fitted maximal effect
# Sequence of Nuclear receptor subfamily 1 group I member 2 (Rattus norvegicus) (Q9R1A7 whole entry, looked up): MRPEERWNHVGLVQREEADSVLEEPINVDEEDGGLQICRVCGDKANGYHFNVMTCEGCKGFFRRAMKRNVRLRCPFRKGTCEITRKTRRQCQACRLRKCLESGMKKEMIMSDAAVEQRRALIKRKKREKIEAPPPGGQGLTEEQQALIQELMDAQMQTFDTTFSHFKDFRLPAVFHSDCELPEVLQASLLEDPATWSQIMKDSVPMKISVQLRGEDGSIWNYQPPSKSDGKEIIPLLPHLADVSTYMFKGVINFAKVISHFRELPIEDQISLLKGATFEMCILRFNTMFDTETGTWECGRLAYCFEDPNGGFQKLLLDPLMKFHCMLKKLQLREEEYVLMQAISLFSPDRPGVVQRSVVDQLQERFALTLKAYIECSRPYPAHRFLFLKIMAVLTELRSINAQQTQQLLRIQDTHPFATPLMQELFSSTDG
# Procedure, shortened: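 Cell-based rPXR luciferase reporter assay, 2,000 cells per well, rested 5hr at 37 C before compound addition in DMSO, then 24 hr at 37 C. One-Glo reagent was added and luminescence read after 30 min at room temperature.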
# [9] = biological target: Nuclear receptor subfamily 1 group I member 2 (Homo sapiens) (UniProt O75469); test: CYP3A4 induction through human pregnane X receptor (PXR) by small molecules, qHTS assay (AID 1346984); settings: DPX-2 HepG2 PXR, CYP3A4-luciferin luminescence, 24 h; series mostly up to 46.1 µM; further: nearly all actives have a fitted effect of over 40% in size
# Procedure, shortened: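 After 24 h at 37C with compound, DPX-2 cells (HepG2, co-transfected PXR response element and CYP3A4 promoter-luciferase) got 3uM final P450-Glo Luciferin-IPA for 3 h; One-Glo luminescence followed.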
# [10] = biological target: Nuclear receptor subfamily 1 group I member 2 (Homo sapiens) (UniProt O75469); test: Human pregnane X receptor (PXR) activation by small molecules, qHTS assay (AID 1346985); settings: DPX-2 HepG2 CYP3A4-luciferase, 24 h; series mostly up to 38.3 µM; further: nearly all actives have a fitted effect of over 40% in size
# Procedure, shortened: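 DPX-2 cells (HepG2 co-transfected with a PXR response element and a CYP3A4-promoter luciferase construct) were seeded at 2,000 per well, rested 5 hr at 37C, then exposed to DMSO-dissolved compounds for 24 hr. Activation was read as luciferase luminescence.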
Compound,Potency [1],Potency [2],Potency [3],Potency [4],Potency [5],Potency [6],Potency [7],max activation [8] [%],Potency [9],Potency [10],Potency [8]
COC(=O)c1c(C(F)F)nc(C(F)(F)F)c(C2=NCCS2)c1CC(C)C,inactive,inactive,inactive,inactive,inactive,0.77 µM (active),inactive,–,–,–,–
CC(C1CC1)C(O)(Cn1cncn1)c1ccc(Cl)cc1 (centres undefined),inactive,inactive,inactive,inactive,inactive,27.1 µM (active),inactive,–,–,–,–
CCC(=O)c1ccccc1,inactive,inactive,inactive,inactive,inactive,inactive,inactive,–,–,–,–
CCCSP(=S)(OCC)Oc1ccc(Cl)cc1Cl (centres undefined),inactive,inactive,inactive,inactive,inactive,30.6 µM (active),inactive,–,–,–,–
c1coc(-c2nc3ccccc3[nH]2)c1,inactive,inactive,inactive,inactive,inactive,3.44 µM (active),inactive,–,–,–,–
CCCSC(=O)N(CCC)CCC,inactive,inactive,inactive,inactive,inactive,inactive,inactive,–,–,–,–
COc1cc(OC)nc(Sc2cccc(Cl)c2C(=O)O)n1,inactive,inactive,inactive,inactive,inactive,inactive,inactive,–,–,–,–
CC(=O)CC(c1ccc(Cl)cc1)c1c(O)c2ccccc2oc1=O (centres undefined),inactive,inactive,inactive,inactive,inactive,inactive,inactive,–,–,–,–
Nc1cnn(-c2ccccc2)c(=O)c1Cl,inactive,inactive,inactive,inactive,inactive,inactive,inactive,–,–,–,–
N#Cc1c(Cl)cccc1Cl,inactive,inactive,inactive,inactive,inactive,inactive,inactive,–,–,–,–
CCCCP(CCCC)CCCC,inactive,inactive,inactive,inactive,inactive,inactive,inactive,–,–,–,–
CCOc1nc(C(Cl)(Cl)Cl)ns1,inactive,inactive,inactive,inactive,inactive,inactive,inactive,–,–,–,–
Cc1cccc(C#N)c1,inactive,inactive,inactive,inactive,inactive,inactive,inactive,–,–,–,–
CCCCOC(=O)c1ccccc1C(=O)O,inactive,inactive,inactive,inactive,inactive,inactive,inactive,–,–,–,–
CCNc1nc(NC(C)C)nc(OC)n1,inactive,inactive,inactive,inactive,inactive,27.3 µM (active),inactive,–,–,–,–
O=C(NCO)NCO,inactive,inactive,inactive,inactive,inactive,inactive,inactive,–,–,–,–
CC(CC(C#N)(c1ccccc1)c1ccccc1)N(C)C (centres undefined),48.3 µM (active),inactive,inactive,inactive,inactive,inactive,inactive,–,–,–,–
CCCCOP(=O)(O)OCCCC,inactive,inactive,inactive,inactive,inactive,inactive,inactive,–,–,–,–
N#Cc1ccncc1,inactive,inactive,inactive,inactive,inactive,inactive,inactive,–,–,–,–
C[C@]12CC[C@H]3[C@@H](CC=C4C[C@@H](O)CC[C@@]43C)[C@@H]1CC[C@@H]2O,–,–,–,–,–,–,–,-0.895,–,–,–
O=C1c2ccccc2C(=O)c2ccccc21,–,–,–,–,–,–,–,7.01,inactive,inactive,–
CCN(Cc1ccc(Cl)nc1)/C(=C/[N+](=O)[O-])NC,inactive,inactive,inactive,inactive,–,inactive,inactive,-0.716,inactive,inactive,–

Compound,Potency [1],Potency [2],Potency [3],Potency [4],Potency [5],Potency [6],Potency [7],max activation [8] [%],Potency [9],Potency [10],Potency [8]
CCOC(=O)C(c1c(O)c2ccccc2oc1=O)c1c(O)c2ccccc2oc1=O,inactive,inactive,inactive,inactive,inactive,–,inactive,–,–,–,–
O=c1oc2ccccc2c(O)c1C1CCCc2ccccc21 (centres undefined),inactive,inactive,inactive,inactive,inactive,–,inactive,–,–,–,–
O=[N+]([O-])c1cccc2c([N+](=O)[O-])cccc12,inactive,inactive,inactive,inactive,–,inactive,inactive,–,–,–,–
CCCCCCBr,inactive,inactive,inactive,–,inactive,–,–,–,–,–,–
COC(=O)c1ccccc1S(=O)(=O)NC(=O)N(C)c1nc(C)nc(OC)n1,inactive,inactive,inactive,inactive,–,inactive,inactive,–,–,–,–
CC(C=O)Cc1ccc2c(c1)OCO2 (centres undefined),inactive,inactive,inactive,inactive,–,–,inactive,–,–,–,–
ClCC(Cl)(Cl)Cl,inactive,inactive,inactive,inactive,–,inactive,inactive,–,–,–,–
CCOP(=S)(Oc1cnc(C(C)(C)C)nc1)OC(C)C (centres undefined),inactive,inactive,inactive,inactive,–,24.3 µM (active),39.9 µM (active),–,–,–,–
CSc1ccc(C(=O)C(C)(C)N2CCOCC2)cc1,inactive,inactive,inactive,inactive,inactive,–,inactive,–,–,–,–
CC(=O)[C@H]1CC[C@H]2[C@@H]3CC[C@H]4C[C@H](O)CC[C@]4(C)[C@H]3C(=O)C[C@]12C,inactive,inactive,inactive,inactive,–,–,inactive,–,–,inactive,11.2 µM (active)
Cc1ncc2n1-c1ccc(Cl)cc1C(c1ccccc1F)=NC2,inactive,inactive,inactive,inactive,–,33.5 µM (active),inactive,11.3,inactive,–,–
C(CCOCC1CO1)COCC1CO1 (centres undefined),inactive,inactive,inactive,inactive,–,inactive,inactive,–,–,–,–
C1CCC(C2CCCCC2)CC1,inactive,inactive,inactive,inactive,–,inactive,inactive,–,–,–,–
O=C(Oc1ccc(Br)cc1)N1CCN2CCC1CC2,inactive,inactive,inactive,inactive,–,inactive,inactive,–,–,–,–
CC1CCC(=O)O1 (centres undefined),inactive,inactive,inactive,inactive,–,inactive,–,–,–,–,–
BrCCCCCCBr,inactive,inactive,inactive,inactive,–,inactive,–,–,–,–,–
O=[N+]([O-])c1cccc(O)c1,inactive,inactive,inactive,inactive,–,–,inactive,–,–,–,–
Nc1cc(Cl)ccc1O,inactive,inactive,29.6 µM (active),inactive,–,–,inactive,–,–,–,–
CCOP(=O)(N=C1SCCS1)OCC,inactive,inactive,inactive,inactive,–,inactive,–,–,–,–,–
CCOP(=O)(OCC)OP(=O)(OCC)OCC,inactive,inactive,inactive,inactive,–,inactive,inactive,–,–,–,–
COC(C)(C)C,inactive,inactive,inactive,inactive,–,inactive,inactive,–,–,–,–
ClC(Br)Br,inactive,inactive,inactive,inactive,–,inactive,inactive,–,–,–,–

Compound,Potency [1],Potency [2],Potency [3],Potency [4],Potency [5],Potency [6],Potency [7],max activation [8] [%],Potency [9],Potency [10],Potency [8]
NC(=O)O,inactive,inactive,inactive,inactive,–,inactive,–,–,–,–,–
C[N+](C)=CCl,inactive,inactive,inactive,inactive,–,inactive,inactive,–,–,–,–
CCC1(c2ccccc2)C(=O)NC(=O)NC1=O,inactive,inactive,inactive,inactive,–,inactive,inactive,-0.894,inactive,inactive,–
O=C1OC(c2ccc(O)c(S(=O)(=O)O)c2)(c2ccc(O)c(S(=O)(=O)O)c2)c2c(Br)c(Br)c(Br)c(Br)c21,inactive,inactive,inactive,inactive,–,inactive,–,-0.923,inactive,inactive,–
COP(N)(=S)Oc1ccccc1C(=O)OC(C)C (centres undefined),inactive,inactive,inactive,–,inactive,–,–,–,–,–,–
Clc1cccc(N2CCNCC2)c1,inactive,inactive,inactive,inactive,–,inactive,inactive,–,–,–,–
NC(=S)C(N)=S,inactive,inactive,inactive,inactive,–,inactive,inactive,–,–,–,–
CCCCc1c(C)nc(NCC)[nH]c1=O,inactive,inactive,inactive,inactive,inactive,–,inactive,–,–,–,–
CCOP(=S)(OCC)SCSc1ccc(Cl)cc1,inactive,inactive,inactive,inactive,–,10.9 µM (active),–,–,–,–,–
CC(C)(C)C(=O)C(Oc1ccc(Cl)cc1)n1cncn1 (centres undefined),inactive,inactive,inactive,inactive,–,27.3 µM (active),inactive,–,–,–,–
C=CC1CC=CCC1 (centres undefined),inactive,inactive,inactive,inactive,inactive,–,inactive,–,–,–,–
CCC(Cl)[N+](=O)[O-] (centres undefined),inactive,inactive,inactive,inactive,–,inactive,inactive,–,–,–,–
O=P(O)(Oc1ccccc1)Oc1ccccc1,inactive,inactive,inactive,inactive,–,inactive,inactive,–,–,–,–
CNC(=O)Oc1ccc(N(C)C)c(C)c1,inactive,inactive,inactive,inactive,inactive,–,5.64 µM (active),–,–,–,–
COc1cccc(C(=O)NN(C(=O)c2cc(C)cc(C)c2)C(C)(C)C)c1C,inactive,inactive,61.1 µM (active),inactive,–,inactive,inactive,–,–,–,–
C=CCC1=C(C)[C@@H](OC(=O)[C@@H]2[C@@H](C=C(C)C)C2(C)C)CC1=O,61.1 µM (active),inactive,43.3 µM (active),–,–,9.69 µM (active),inactive,–,–,–,–
COc1cccc2c1cc([N+](=O)[O-])c1c(C(=O)O)cc3c(c12)OCO3,12.2 µM (active),9.69 µM (active),21.7 µM (active),–,27.3 µM (active),–,inactive,–,–,–,–
O=C1CN=C(c2ccccc2)c2cc([N+](=O)[O-])ccc2N1,inactive,inactive,inactive,–,inactive,–,inactive,-2.6,inactive,inactive,–
Cc1cnc[nH]1,inactive,inactive,inactive,–,inactive,inactive,inactive,–,–,–,–
[As]#[In],inactive,inactive,inactive,–,inactive,inactive,inactive,–,–,–,–
